From PubChem BioAssay
PLAP act: human PLAP activation | P05187 | purified PLAP enzyme, luminescent substrate read-out; hits give high values | activation fold at 20 µM | 96,000 compounds, 1.2% hits | AID 696; in the data active = activation fold above about 2
Target sequence (P05187 whole entry, looked up): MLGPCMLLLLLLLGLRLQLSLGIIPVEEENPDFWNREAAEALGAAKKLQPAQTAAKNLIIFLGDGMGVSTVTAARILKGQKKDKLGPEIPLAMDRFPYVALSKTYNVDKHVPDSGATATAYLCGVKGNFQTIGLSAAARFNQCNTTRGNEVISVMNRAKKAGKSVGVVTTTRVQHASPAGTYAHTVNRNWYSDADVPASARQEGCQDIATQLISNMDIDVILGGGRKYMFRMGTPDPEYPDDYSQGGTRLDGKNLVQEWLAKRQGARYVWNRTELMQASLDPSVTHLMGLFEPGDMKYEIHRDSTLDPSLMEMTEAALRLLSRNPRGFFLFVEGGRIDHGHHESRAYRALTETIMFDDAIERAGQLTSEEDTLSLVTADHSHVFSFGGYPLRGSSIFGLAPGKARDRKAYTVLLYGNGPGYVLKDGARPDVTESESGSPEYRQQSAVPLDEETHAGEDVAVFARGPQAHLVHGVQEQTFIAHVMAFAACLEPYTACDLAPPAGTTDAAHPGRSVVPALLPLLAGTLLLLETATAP
CYP2C19 activ: cytochrome P450 2C19 (human) activation | AID 1025 | recombinant CYP2C19, luciferin-H EGE luminescence; hits give high values; 0 = fully inhibited enzyme, 1 = untreated enzyme | 96,000 tested, under 10 active | activation factor at 5 µM | P33261;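 active = activation factor of at least 2 at 5 µM in the primary screen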;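 note: 0 = wells with 2.5 mM tranylcypromine and 1 = vehicle-only wells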
CYP2C19 inhib: inhibitors of human CYP2C19. 96,000 compounds, 21% hits. CYP2C19 Supersomes, luciferin-H EGE luminescence, 30 min. P33261. inhibition, % at 5 µM. AID 778;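 active = CYP2C19 inhibition above a set limit at 5 µM in the primary screen, cut at about 50% in these data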;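 note: plate controls were negative control wells for no effect and 2.5 mM tranylcypromine positive control for full effect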
CYP2C9 inhib: inhibitors of human CYP2C9; AID 777; inhibition, % at 5 µM; 96,000 compounds, 20% hits; P11712; CYP2C9 Supersomes, luciferin-H conversion, luminescence;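 active = blocking of liver enzyme CYP2C9 beyond about 50% at 5 µM, limit read from the data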
CYP2C9 act: increases human cytochrome P450 2C9 activity | 96,000 compounds, 1.4% hits | activation factor at 5 µM | recombinant CYP2C9, luciferin-H conversion, luminescence; hits give high values; factor 1 = untreated enzyme, 0 = blocked;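 active = activation factor of 2 or more for CYP2C9 at a 5 µM dose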;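 note: 0 = sulfaphenazole-blocked wells and 1 = vehicle-only wells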
* hit, by the source's call. Hits are enriched below; roughly 31% of the tested compounds scored in any of these assays.

COc1ccc(OCC(=O)Nc2cccc(-c3nc4ccccc4o3)c2)cc1 was read as PLAP act 1.1, CYP2C19 activ 0.6, CYP2C19 inhib 38, CYP2C9 inhib 34 and CYP2C9 act 0.7.
O=S(=O)(N1CCCCCC1)N1CCN(S(=O)(=O)N2CCOCC2)CC1 was read as PLAP act 1.3, CYP2C19 activ 0.9, CYP2C19 inhib 9, CYP2C9 inhib 9 and CYP2C9 act 0.9.
For Cc1csc2nc(CSc3ccc(Cl)cc3)cn12 the results were PLAP act 1.2, CYP2C19 activ 0.3, CYP2C19 inhib 73*, CYP2C9 inhib -261 and CYP2C9 act 3.6*.
`COc1cccc(/C=N/NC(=O)CSc2nnc(C)n2-c2ccccc2)c1O` gave PLAP act 2.1*, CYP2C19 activ 1, CYP2C19 inhib -5, CYP2C9 inhib -5 and CYP2C9 act 1.1.
`Cc1ccc2cc(CN(C)C(=O)C3CCCO3)c(=O)[nH]c2c1` (stereo not drawn) gave PLAP act 1, CYP2C19 activ 1, CYP2C19 inhib 1, CYP2C9 inhib -4 and CYP2C9 act 1.
Screening O=C(NC(Nc1nc2ccccc2s1)(C(F)(F)F)C(F)(F)F)c1ccccc1 returned PLAP act 0.9, CYP2C19 activ 0.2, CYP2C19 inhib 76*, CYP2C9 inhib 92* and CYP2C9 act 0.1.
Screening CCCOC(=O)c1ccc(NC(=O)CCOc2ccccc2)cc1 returned PLAP act 0.8, CYP2C19 activ 0.5, CYP2C19 inhib 46, CYP2C9 inhib 68* and CYP2C9 act 0.3.
`CC(=O)c1ccc(N2CCN(C(=O)c3cc(-c4ccc5c(c4)OCO5)nc4ccccc34)CC2)cc1` gave PLAP act 1.9, CYP2C19 activ 0.6, CYP2C19 inhib 37, CYP2C9 inhib 62* and CYP2C9 act 0.4.
CC(=O)Nc1ccc(S(=O)(=O)N2CCSC2c2ccc(C)cc2)cc1 (stereo not drawn) was read as PLAP act 0.9, CYP2C19 activ 0.8, CYP2C19 inhib 20, CYP2C9 inhib 55* and CYP2C9 act 0.4.
Screening CN1CC(c2ccc(C#N)cc2)C2(COc3ccccc3C2=O)C12C(=O)Nc1ccccc12 (stereo not drawn) returned PLAP act 1.3, CYP2C19 activ 0.9, CYP2C19 inhib 11, CYP2C9 inhib 34 and CYP2C9 act 0.7.
CCCCc1[nH]c(=O)c(C#N)c2c1CCCC2 was read as PLAP act 1, CYP2C19 activ 0.9, CYP2C19 inhib 8, CYP2C9 inhib 24 and CYP2C9 act 0.8.
`Cc1ccc(-c2c3c(=O)n(C)c(=O)n(C)c3cn2Cc2cccnc2)cc1` gave PLAP act 1.1, CYP2C19 activ 0.7, CYP2C19 inhib 31, CYP2C9 inhib 3 and CYP2C9 act 1.
Screening CCOC(=O)/C=C1\CC(=O)Nc2nonc2N1 returned PLAP act 0.9, CYP2C19 activ 0.9, CYP2C19 inhib 9, CYP2C9 inhib 2 and CYP2C9 act 1.
`COC(=O)CSc1nnc(-c2ccoc2C)n1-c1ccc(C)cc1` gave PLAP act 1, CYP2C19 activ 0.6, CYP2C19 inhib 40, CYP2C9 inhib 5 and CYP2C9 act 0.9.
Cc1sc(N/N=C/C=C/c2ccccc2)nc1-c1ccccc1 was read as PLAP act 1, CYP2C19 activ 0.9, CYP2C19 inhib 8, CYP2C9 inhib -30 and CYP2C9 act 1.3.
COc1ccc(CN(C)C(=O)COC(=O)c2ccc3c(c2)OCO3)cc1OC was read as PLAP act 0.9, CYP2C19 activ 0.7, CYP2C19 inhib 32, CYP2C9 inhib 61* and CYP2C9 act 0.4.
Screening NS(=O)(=O)c1cccc(NC(=O)Cn2cnc3ccccc3c2=O)c1 returned PLAP act 0.8, CYP2C19 activ 1, CYP2C19 inhib 3, CYP2C9 inhib 39 and CYP2C9 act 0.6.
CC1CN(C(=O)c2ccccc2)OC(c2ccc3c(c2)OCO3)O1 (stereo not drawn) was read as PLAP act 1.2, CYP2C19 activ 0.9, CYP2C19 inhib 13, CYP2C9 inhib 30 and CYP2C9 act 0.7.
`COCCn1c(SCC(=O)N2CCCc3ccccc32)nc2ccccc2c1=O` gave PLAP act 1.5, CYP2C19 activ 0, CYP2C19 inhib 96*, CYP2C9 inhib 96* and CYP2C9 act 0.
`COc1cc(COc2ccc3c(C)c(Cc4ccccc4)c(=O)oc3c2C)cc(OC)c1OC` gave PLAP act 1.4, CYP2C19 activ 0.4, CYP2C19 inhib 58*, CYP2C9 inhib 66* and CYP2C9 act 0.3.
O=C(CCCCCN1C(=O)c2ccccc2C1=O)Nc1nccs1 was read as PLAP act 0.8, CYP2C19 activ 0.9, CYP2C19 inhib 6, CYP2C9 inhib 56* and CYP2C9 act 0.4.
Cc1nc2sc3c(c2c(=O)o1)CCCC3 was read as PLAP act 1.3, CYP2C19 activ 1, CYP2C19 inhib -1, CYP2C9 inhib 14 and CYP2C9 act 0.9.
For Cc1nn(-c2cccc(Cl)c2)c2c1C(c1cccnc1)C(C#N)=C(N)O2 (stereo not drawn) the results were PLAP act 1.1, CYP2C19 activ 0.9, CYP2C19 inhib 9, CYP2C9 inhib 26 and CYP2C9 act 0.7.
Screening C/C(=N/Oc1nc(C)cc(C)n1)c1ccccc1 returned PLAP act 0.9, CYP2C19 activ 0.8, CYP2C19 inhib 16, CYP2C9 inhib 8 and CYP2C9 act 0.9.
`CCOC(=O)C1=C(C)NC(=S)NC1c1ccc(-c2cccc(Cl)c2C)o1` (stereo not drawn) gave PLAP act 0.9, CYP2C19 activ 0.8, CYP2C19 inhib 22, CYP2C9 inhib 50* and CYP2C9 act 0.5.
For CN(C(=O)CSc1nc2ccccc2n1CCc1ccccc1)C1CCS(=O)(=O)C1 (stereo not drawn) the results were PLAP act 2.3*, CYP2C19 activ 0.3, CYP2C19 inhib 68*, CYP2C9 inhib 6 and CYP2C9 act 0.9.
`CC(=O)Nc1ccc(C(=O)Nc2ccc(S(=O)(=O)NCC3CCCO3)cc2)cc1` (stereo not drawn) gave PLAP act 0.8, CYP2C19 activ 0.9, CYP2C19 inhib 9, CYP2C9 inhib 32 and CYP2C9 act 0.7.
Cc1nnc(N2CCOCC2)c2ccccc12 was read as PLAP act 0.9, CYP2C19 activ 1.1, CYP2C19 inhib -7, CYP2C9 inhib -8 and CYP2C9 act 1.1.
`COc1cc(OC)c(NC(=O)CCNS(=O)(=O)c2cc(Br)cnc2N)cc1Cl` gave PLAP act 1.1, CYP2C19 activ 0.6, CYP2C19 inhib 36, CYP2C9 inhib 94* and CYP2C9 act 0.1.
Screening CC1(C)CC(=O)C=C(Nc2ccc(Br)cn2)C1 returned PLAP act 1, CYP2C19 activ 0.8, CYP2C19 inhib 15, CYP2C9 inhib -1 and CYP2C9 act 1.
O=C(Oc1cccnc1)c1cc(S(=O)(=O)N2CCCCC2)ccc1Cl was read as PLAP act 0.9, CYP2C19 activ 1, CYP2C19 inhib 1, CYP2C9 inhib 11 and CYP2C9 act 0.9.
`CCOC(=O)CSC1=Nc2ccccc2C2=NC(CC(=O)NCc3ccccc3)C(=O)N12` (stereo not drawn) gave PLAP act 1.2, CYP2C19 activ 1, CYP2C19 inhib 3, CYP2C9 inhib 57* and CYP2C9 act 0.4.
